Measurements published in the supplement of paper PMC10849652.
Of roughly 7,900 targets only a part is listed; those with a hit were picked by preference. About 0.6% of all pairs of compound and target were hits.

Tests used:
Test in all cases: log2 fold change, soluble protein after heating vs DMSO (PISA); higher = thermal stabilisation; K562 cells, 10 uM, 30 min; active = over 0.2 and 3.5 SD of the protein, either way, in both replicates (recomputed)
[1] = compound: COC1=CC=C(C=C1)CN2C=CC3=C2C=C(C=C3)C(=O)NO
How it was run: (§1)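 K562 cells (2×10^6 cells/mL) were treated with 10 μM compound for 30 min, and aliquots were heated for 3 min over 48°C-58°C. Pooled aliquots were extracted in PBS with 0.5% NP-40 at 4°C, and the supernatant after 21,000xg for 90 min was measured by TMTpro 16plex LC-MS/MS with channel sums equalised. Reported thermal stability, relative to control samples and from duplicates, is a log2 fold change.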

filanesib = compound: CON(C)C(=O)N1N=C(c2cc(F)ccc2F)S[C@@]1(CCCN)c1ccccc1 [filanesib]
How it was run: as §1

zotarolimus = compound: CO[C@H]1C[C@@H]2CC[C@@H](C)[C@@](O)(O2)C(=O)C(=O)N2CCCC[C@H]2C(=O)O[C@H]([C@H](C)C[C@@H]2CC[C@H](n3cnnn3)[C@H](OC)C2)CC(=O)[C@H](C)/C=C(\C)[C@@H](O)[C@@H](OC)C(=O)[C@H](C)C[C@H](C)/C=C/C=C/C=C/1C [zotarolimus]
How it was run: as §1

idasanutlin = compound: COc1cc(C(=O)O)ccc1NC(=O)[C@@H]1N[C@@H](CC(C)(C)C)[C@](C#N)(c2ccc(Cl)cc2F)[C@H]1c1cccc(Cl)c1F [idasanutlin]
How it was run: as §1

alisertib = compound: COc1cc(Nc2ncc3c(n2)-c2ccc(Cl)cc2C(c2c(F)cccc2OC)=NC3)ccc1C(=O)O [alisertib]
How it was run: as §1

[2] = compound: COc1cc2nc(-c3cc(F)ccc3O)nc(N[C@@H]3CNC[C@H]3C(C)(C)O)c2cc1OC
How it was run: as §1

gefitinib = compound: COc1cc2ncnc(Nc3ccc(F)c(Cl)c3)c2cc1OCCCN1CCOCC1 [gefitinib]
How it was run: as §1

[3] = compound: COc1cccc2cc(-c3nc([C@H]4CC[C@H](C(=O)O)CC4)n4ncnc(N)c34)[nH]c12
How it was run: as §1

lapatinib = compound: CS(=O)(=O)CCNCc1ccc(-c2ccc3ncnc(Nc4ccc(OCc5cccc(F)c5)c(Cl)c4)c3c2)o1 [lapatinib]
How it was run: as §1

pictilisib = compound: CS(=O)(=O)N1CCN(Cc2cc3nc(-c4cccc5[nH]ncc45)nc(N4CCOCC4)c3s2)CC1 [pictilisib]
How it was run: as §1

Measured: log2 fold change

PIP4K2A (UniProt P48426)
Chain of UniProt P48426 (P48426 whole entry, looked up): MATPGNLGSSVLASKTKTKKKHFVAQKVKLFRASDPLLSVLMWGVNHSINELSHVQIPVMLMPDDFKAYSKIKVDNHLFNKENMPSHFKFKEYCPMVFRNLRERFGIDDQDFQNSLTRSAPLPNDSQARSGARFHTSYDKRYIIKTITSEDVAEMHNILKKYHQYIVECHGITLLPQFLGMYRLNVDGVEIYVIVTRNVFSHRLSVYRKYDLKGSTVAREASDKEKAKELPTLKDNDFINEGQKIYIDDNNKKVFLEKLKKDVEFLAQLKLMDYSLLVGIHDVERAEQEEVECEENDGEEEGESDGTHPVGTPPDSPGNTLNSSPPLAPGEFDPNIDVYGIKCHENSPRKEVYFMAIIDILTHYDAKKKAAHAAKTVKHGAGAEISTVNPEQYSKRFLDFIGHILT
active: [2] 0.379
inactive: [1] 0.022 | filanesib 0.006 | zotarolimus -0.002 | idasanutlin -0.11 | alisertib -0.018 | gefitinib 0.017 | [3] 0.314 | lapatinib -0.054 | pictilisib 0.132

PSMD12 (UniProt O00232)
inactive: [1] -0.015 | filanesib 0.047 | zotarolimus 0.013 | idasanutlin -0.025 | alisertib -0.096 | [2] -0.07 | gefitinib -0.018 | [3] -0.067 | lapatinib 0.096 | pictilisib -0.059

PBX2 (UniProt P40425)
inactive: [1] 0.132 | filanesib -0.055 | zotarolimus 0.115 | idasanutlin 0.102 | alisertib -0.027 | [2] -0.114 | gefitinib -0.02 | [3] 0 | lapatinib 0.014 | pictilisib 0.01

PRKAR2A (UniProt P13861)
Chain of UniProt P13861 (P13861 whole entry, looked up): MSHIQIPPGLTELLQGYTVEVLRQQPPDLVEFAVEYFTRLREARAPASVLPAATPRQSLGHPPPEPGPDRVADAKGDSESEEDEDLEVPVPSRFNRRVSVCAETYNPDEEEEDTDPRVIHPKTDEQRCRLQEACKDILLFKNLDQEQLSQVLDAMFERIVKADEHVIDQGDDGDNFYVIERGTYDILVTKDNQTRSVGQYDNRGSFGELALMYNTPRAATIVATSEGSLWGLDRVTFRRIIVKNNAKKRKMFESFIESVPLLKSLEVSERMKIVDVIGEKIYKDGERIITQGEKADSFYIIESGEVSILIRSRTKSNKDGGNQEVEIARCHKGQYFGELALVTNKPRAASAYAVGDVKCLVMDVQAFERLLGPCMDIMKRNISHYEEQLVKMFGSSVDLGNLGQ
inactive: [1] -0.033 | filanesib -0.021 | zotarolimus 0.013 | idasanutlin -0.009 | alisertib -0.058 | gefitinib 0.048 | [3] 0.006 | lapatinib 0.034 | pictilisib 0.057
active: [2] -0.493

POLR3D (UniProt P05423)
Chain of UniProt P05423 (P05423 whole entry, looked up): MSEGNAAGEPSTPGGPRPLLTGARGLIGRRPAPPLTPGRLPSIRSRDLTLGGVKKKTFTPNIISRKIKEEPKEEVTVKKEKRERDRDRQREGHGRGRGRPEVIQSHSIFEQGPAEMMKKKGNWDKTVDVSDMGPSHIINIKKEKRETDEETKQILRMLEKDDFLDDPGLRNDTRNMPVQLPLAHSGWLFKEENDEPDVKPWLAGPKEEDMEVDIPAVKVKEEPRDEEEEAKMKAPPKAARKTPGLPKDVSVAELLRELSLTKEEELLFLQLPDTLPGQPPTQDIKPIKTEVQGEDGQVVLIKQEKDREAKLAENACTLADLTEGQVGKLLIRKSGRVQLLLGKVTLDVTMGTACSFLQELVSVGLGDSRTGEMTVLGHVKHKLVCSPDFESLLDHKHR
active: idasanutlin 0.574
inactive: [1] -0.014 | filanesib 0.041 | zotarolimus 0.065 | alisertib -0.091 | [2] -0.017 | gefitinib 0.036 | [3] -0.136 | lapatinib -0.001 | pictilisib 0.013

PHF5A (UniProt Q7RTV0)
inactive: [1] 0.014 | filanesib 0.087 | zotarolimus -0.024 | idasanutlin 0.056 | alisertib -0.033 | [2] 0.067 | gefitinib 0.003 | [3] 0.026 | lapatinib -0.051 | pictilisib 0.071

PRKCB isoform 2 (UniProt P05771)
inactive: [1] -0.011 | filanesib -0.022 | zotarolimus 0.046 | idasanutlin -0.028 | alisertib -0.051 | [2] 0.035 | gefitinib 0.001 | [3] -0.036 | lapatinib -0.008 | pictilisib 0.035

PCK2 (UniProt Q16822)
inactive: filanesib -0.007 | zotarolimus 0.045 | idasanutlin -0.044 | alisertib -0.035 | [2] 0.024 | gefitinib -0.025 | [3] 0.027 | lapatinib -0.045 | pictilisib 0.011
active: [1] -0.339

PDCD2L (UniProt Q9BRP1)
inactive: [1] 0.085 | filanesib 0.014 | zotarolimus -0.033 | idasanutlin -0.031 | alisertib -0.033 | [2] 0 | gefitinib -0.09 | [3] -0.018 | lapatinib -0.048 | pictilisib -0.062

PKM (UniProt P14618)
inactive: [1] 0 | filanesib -0.048 | zotarolimus -0.004 | idasanutlin -0.04 | alisertib -0.073 | [2] 0.012 | gefitinib -0.002 | [3] 0.054 | lapatinib -0.033 | pictilisib 0.026

PARN (UniProt O95453)
inactive: [1] 0.001 | filanesib -0.015 | zotarolimus -0.009 | idasanutlin -0.028 | alisertib 0.001 | [2] 0.051 | gefitinib -0.009 | [3] 0.04 | lapatinib -0.028 | pictilisib -0.036

PDCD6 (UniProt O75340)
inactive: [1] -0.06 | filanesib -0.124 | zotarolimus -0.03 | idasanutlin -0.106 | alisertib 0.092 | [2] 0.047 | gefitinib -0.021 | [3] 0.013 | lapatinib -0.035 | pictilisib 0.038

PLEKHM2 (UniProt Q8IWE5)
Chain of UniProt Q8IWE5 (Q8IWE5 whole entry, looked up): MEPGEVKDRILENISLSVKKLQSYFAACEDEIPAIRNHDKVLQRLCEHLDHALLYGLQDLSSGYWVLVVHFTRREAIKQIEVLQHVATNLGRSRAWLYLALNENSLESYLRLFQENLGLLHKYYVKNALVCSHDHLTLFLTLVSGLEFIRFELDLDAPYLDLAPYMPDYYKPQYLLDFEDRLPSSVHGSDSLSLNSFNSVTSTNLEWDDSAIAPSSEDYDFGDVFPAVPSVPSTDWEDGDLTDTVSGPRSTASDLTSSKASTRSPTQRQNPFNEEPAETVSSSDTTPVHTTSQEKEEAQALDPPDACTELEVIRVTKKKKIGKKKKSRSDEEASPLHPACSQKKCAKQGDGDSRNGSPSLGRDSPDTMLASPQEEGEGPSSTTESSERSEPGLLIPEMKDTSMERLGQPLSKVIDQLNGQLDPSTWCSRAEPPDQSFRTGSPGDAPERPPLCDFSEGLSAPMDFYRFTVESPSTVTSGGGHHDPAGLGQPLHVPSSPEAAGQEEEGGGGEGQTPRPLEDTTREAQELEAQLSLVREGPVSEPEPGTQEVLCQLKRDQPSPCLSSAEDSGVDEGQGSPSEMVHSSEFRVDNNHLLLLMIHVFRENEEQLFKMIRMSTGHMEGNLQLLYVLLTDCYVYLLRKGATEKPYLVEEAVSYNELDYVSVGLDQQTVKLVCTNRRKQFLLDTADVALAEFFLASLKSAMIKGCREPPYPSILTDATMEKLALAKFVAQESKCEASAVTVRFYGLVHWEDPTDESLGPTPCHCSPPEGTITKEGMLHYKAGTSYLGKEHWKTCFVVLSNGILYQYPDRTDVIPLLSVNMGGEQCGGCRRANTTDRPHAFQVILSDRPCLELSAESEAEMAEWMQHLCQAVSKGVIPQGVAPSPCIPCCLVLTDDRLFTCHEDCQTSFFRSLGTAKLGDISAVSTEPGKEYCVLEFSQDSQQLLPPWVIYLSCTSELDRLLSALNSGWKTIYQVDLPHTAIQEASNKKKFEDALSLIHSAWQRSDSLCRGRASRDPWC
inactive: [1] 0.007 | filanesib -0.09 | zotarolimus 0.053 | idasanutlin -0.083 | alisertib 0.044 | [2] -0.041 | gefitinib 0.075 | [3] -0.041 | lapatinib 0.084 | pictilisib 0.011

PLD3 (UniProt Q8IV08)
inactive: [1] -0.027 | filanesib -0.131 | zotarolimus -0.006 | idasanutlin 0.001 | alisertib -0.139 | [2] 0.019 | gefitinib 0.008 | [3] 0.027 | lapatinib -0.025 | pictilisib 0.045

PIKFYVE (UniProt Q9Y2I7)
inactive: [1] 0.03 | filanesib -0.036 | zotarolimus -0.074 | idasanutlin -0.096 | alisertib 0.016 | [2] -0.037 | gefitinib -0.308 | [3] -0.044 | lapatinib -0.098 | pictilisib -0.047

PRKD2 isoform 3 (UniProt Q9BZL6)
Chain of UniProt Q9BZL6 (Q9BZL6 whole entry, looked up): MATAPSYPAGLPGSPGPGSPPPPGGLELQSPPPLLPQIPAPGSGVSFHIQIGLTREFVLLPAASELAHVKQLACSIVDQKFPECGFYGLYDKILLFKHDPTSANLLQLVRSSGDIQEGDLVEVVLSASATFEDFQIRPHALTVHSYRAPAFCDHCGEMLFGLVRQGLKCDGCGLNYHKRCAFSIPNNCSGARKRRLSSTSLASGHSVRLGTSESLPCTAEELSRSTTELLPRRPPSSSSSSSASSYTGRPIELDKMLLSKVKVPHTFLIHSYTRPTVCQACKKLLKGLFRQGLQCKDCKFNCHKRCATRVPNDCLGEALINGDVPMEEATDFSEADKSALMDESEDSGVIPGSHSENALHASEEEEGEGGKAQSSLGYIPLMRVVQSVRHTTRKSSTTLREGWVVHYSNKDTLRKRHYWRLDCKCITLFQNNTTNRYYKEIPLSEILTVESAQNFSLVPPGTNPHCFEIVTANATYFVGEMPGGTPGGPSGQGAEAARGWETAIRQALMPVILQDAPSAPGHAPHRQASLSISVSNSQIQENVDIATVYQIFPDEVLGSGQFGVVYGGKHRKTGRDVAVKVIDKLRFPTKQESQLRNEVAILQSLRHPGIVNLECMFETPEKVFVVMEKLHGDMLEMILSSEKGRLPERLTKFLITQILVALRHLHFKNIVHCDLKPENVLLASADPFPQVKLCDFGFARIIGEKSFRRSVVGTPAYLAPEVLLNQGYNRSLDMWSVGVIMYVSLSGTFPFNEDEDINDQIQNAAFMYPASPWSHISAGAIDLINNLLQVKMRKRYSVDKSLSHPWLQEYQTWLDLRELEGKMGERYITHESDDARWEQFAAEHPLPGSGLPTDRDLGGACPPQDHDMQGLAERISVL
inactive: [1] -0.05 | filanesib -0.037 | zotarolimus -0.125 | idasanutlin 0.078 | alisertib -0.03 | [2] -0.042 | gefitinib -0.159 | [3] 0.033 | lapatinib -0.011 | pictilisib -0.17

PPOX (UniProt P50336)
Chain of UniProt P50336 (P50336 whole entry, looked up): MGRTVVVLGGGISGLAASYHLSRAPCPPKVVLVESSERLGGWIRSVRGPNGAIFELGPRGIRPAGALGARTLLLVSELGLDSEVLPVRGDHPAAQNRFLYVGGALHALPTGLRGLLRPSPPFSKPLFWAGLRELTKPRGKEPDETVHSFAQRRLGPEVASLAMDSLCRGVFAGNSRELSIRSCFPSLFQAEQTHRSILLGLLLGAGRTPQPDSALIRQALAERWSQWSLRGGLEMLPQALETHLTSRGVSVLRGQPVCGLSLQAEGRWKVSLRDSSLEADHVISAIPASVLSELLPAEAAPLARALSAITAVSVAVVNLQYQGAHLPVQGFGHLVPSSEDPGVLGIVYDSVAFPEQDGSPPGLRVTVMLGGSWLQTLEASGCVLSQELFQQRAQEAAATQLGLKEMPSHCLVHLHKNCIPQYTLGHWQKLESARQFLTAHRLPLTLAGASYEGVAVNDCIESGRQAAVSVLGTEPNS
inactive: [1] 0.324 | filanesib -0.226 | zotarolimus 0.352 | alisertib 0.033 | [2] -0.178 | gefitinib 0.116 | [3] 0.021 | lapatinib 0.471 | pictilisib 0.475
active: idasanutlin 0.574

RAB11FIP1 (UniProt Q6WKZ4)
inactive: [1] -0.024 | filanesib 0.004 | zotarolimus 0 | idasanutlin -0.015 | alisertib 0.368 | [2] -0.03 | gefitinib -0.009 | [3] 0.007 | lapatinib 0.01 | pictilisib -0.107

PRKCD (UniProt Q05655)
inactive: [1] -0.019 | filanesib -0.004 | zotarolimus 0.032 | idasanutlin -0.017 | alisertib 0.037 | [2] -0.003 | gefitinib -0.002 | [3] 0.074 | lapatinib 0.02 | pictilisib 0.026

PURA (UniProt Q00577)
inactive: [1] -0.336 | filanesib 0.277 | zotarolimus -0.093 | idasanutlin 0.179 | alisertib -0.106 | [2] -0.052 | gefitinib -0.024 | [3] -0.113 | lapatinib 0.104 | pictilisib -0.071

PBK (UniProt Q96KB5)
inactive: [1] -0.01 | filanesib 0.056 | zotarolimus 0.112 | idasanutlin 0.027 | alisertib -0.032 | [2] 0.014 | gefitinib 0.084 | [3] -0.169 | lapatinib -0.001 | pictilisib 0.086

PDLIM7 (UniProt Q9NR12)
inactive: [1] 0.055 | filanesib 0.014 | zotarolimus 0.014 | idasanutlin -0.042 | alisertib -0.06 | [2] 0.03 | gefitinib -0.104 | [3] 0.012 | lapatinib 0.012 | pictilisib -0.046

PELO (UniProt Q9BRX2)
Chain of UniProt Q9BRX2 (Q9BRX2 whole entry, looked up): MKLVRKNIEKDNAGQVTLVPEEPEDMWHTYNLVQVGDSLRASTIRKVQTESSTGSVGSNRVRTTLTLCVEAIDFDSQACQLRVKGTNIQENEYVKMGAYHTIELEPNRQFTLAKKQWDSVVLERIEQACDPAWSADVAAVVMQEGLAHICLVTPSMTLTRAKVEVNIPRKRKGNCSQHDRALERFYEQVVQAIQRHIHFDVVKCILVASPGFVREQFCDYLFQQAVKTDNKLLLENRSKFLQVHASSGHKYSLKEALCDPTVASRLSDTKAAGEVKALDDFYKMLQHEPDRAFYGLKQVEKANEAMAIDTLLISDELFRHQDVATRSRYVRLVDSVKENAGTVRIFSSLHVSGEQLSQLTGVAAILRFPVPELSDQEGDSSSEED
inactive: [1] 0.001 | filanesib 0.128 | zotarolimus 0.158 | idasanutlin -0.024 | alisertib 0.489 | [2] 0.053 | gefitinib 0.009 | [3] 0.001 | lapatinib -0.06 | pictilisib -0.111

PEA15 isoform 2 (UniProt Q15121)
Chain of UniProt Q15121 (Q15121 whole entry, looked up): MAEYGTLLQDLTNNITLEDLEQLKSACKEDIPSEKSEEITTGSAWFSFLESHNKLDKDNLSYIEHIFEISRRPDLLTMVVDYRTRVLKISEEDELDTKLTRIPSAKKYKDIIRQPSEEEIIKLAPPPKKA
inactive: [1] 0.011 | filanesib -0.079 | zotarolimus 0.05 | idasanutlin -0.02 | alisertib -0.047 | [2] -0.009 | gefitinib 0 | [3] -0.015 | lapatinib -0.003 | pictilisib 0.03

PNPLA2 (UniProt Q96AD5)
inactive: [1] -0.089 | filanesib -0.134 | zotarolimus 0.002 | idasanutlin -0.082 | alisertib 0.014 | [2] -0.077 | gefitinib -0.048 | [3] 0.029 | lapatinib -0.032 | pictilisib 0.02

PDE4DIP isoform 4 (UniProt Q5VU43)
inactive: [1] 0.113 | filanesib -0.057 | zotarolimus -0.046 | idasanutlin 0.055 | alisertib -0.102 | [2] 0.024 | gefitinib 0.024 | [3] -0.022 | lapatinib -0.005 | pictilisib 0.042

PML (UniProt P29590)
inactive: [1] -0.043 | filanesib 0.014 | zotarolimus 0.041 | idasanutlin 0.003 | alisertib -0.022 | [2] -0.026 | gefitinib -0.015 | [3] -0.081 | lapatinib 0.024 | pictilisib 0.119

PRPSAP2 (UniProt O60256)
Chain of UniProt O60256 (O60256 whole entry, looked up): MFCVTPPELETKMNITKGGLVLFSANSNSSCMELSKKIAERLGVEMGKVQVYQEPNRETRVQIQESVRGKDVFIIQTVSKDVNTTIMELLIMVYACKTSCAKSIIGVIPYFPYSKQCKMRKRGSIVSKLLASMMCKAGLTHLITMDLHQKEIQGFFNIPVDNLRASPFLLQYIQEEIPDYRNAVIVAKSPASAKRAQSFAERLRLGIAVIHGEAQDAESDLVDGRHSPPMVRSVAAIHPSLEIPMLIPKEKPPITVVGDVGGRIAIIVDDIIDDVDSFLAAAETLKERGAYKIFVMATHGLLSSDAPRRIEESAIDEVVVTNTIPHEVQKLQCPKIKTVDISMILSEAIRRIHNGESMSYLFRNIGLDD
inactive: [1] -0.168 | filanesib 0.084 | zotarolimus 0.029 | idasanutlin 0.012 | alisertib -0.078 | [2] 0.011 | gefitinib -0.022 | [3] 0.025 | lapatinib -0.011
active: pictilisib -0.233

PNPLA8 (UniProt Q9NP80)
inactive: [1] -0.061 | filanesib 0.006 | zotarolimus -0.077 | idasanutlin -0.072 | alisertib -0.053 | [2] -0.125 | gefitinib 0.032 | [3] 0.047 | lapatinib -0.022 | pictilisib 0.118

PPP2R5C isoform 4 (UniProt Q13362)
Chain of UniProt Q13362 (Q13362 whole entry, looked up): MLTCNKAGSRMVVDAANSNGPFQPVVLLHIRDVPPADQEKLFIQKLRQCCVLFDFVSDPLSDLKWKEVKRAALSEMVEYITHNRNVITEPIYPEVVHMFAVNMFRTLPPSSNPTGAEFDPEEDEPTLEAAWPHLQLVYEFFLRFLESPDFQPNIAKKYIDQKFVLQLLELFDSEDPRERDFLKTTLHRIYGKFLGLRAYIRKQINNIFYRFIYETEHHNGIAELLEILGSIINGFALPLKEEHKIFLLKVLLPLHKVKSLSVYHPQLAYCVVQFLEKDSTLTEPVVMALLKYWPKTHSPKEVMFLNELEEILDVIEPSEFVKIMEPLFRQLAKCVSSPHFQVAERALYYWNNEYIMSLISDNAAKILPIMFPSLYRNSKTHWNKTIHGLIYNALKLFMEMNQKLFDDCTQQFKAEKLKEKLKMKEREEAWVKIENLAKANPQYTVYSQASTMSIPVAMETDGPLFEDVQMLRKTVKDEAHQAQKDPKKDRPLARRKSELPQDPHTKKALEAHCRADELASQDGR
inactive: [1] 0.125 | filanesib -0.018 | zotarolimus -0.019 | idasanutlin 0.017 | alisertib 0.031 | [2] 0.155 | gefitinib -0.004 | [3] 0.002 | lapatinib 0.053 | pictilisib 0.021
